Values without a mark were called inactive. Records with an inconclusive call do not appear. Entries that show only a call come without a potency. Activity calls are given as the source filed them. Unless noted, calls follow the shape of the dose curve; as a rule, active = well fitted curve in the direction sought with a large enough effect in the repeat runs; inconclusive = weak or mixed curves; inactive = no such curve, though single readings can be large; an effect the other way counts as inactive or inconclusive.
Columns and labels:
[1] = qHTS assay to test for compound auto fluorescence at 535 nm (green) in HEK293 cells (AID 720680)
[2] = qHTS assay to test for compound auto fluorescence at 460 nm (blue) in HEK293 cell free culture (AID 720681)
Procedure, shortened: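 Compounds were added to cell-free DMEM with 10% FBS and fluorescence read directly. The blue channel used 405 nm excitation and 460 nm emission, with triamterene as the reference fluorophore.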

[3] = qHTS assay to test for compound auto fluorescence at 535 nm (green) in HEK293 cell free culture (AID 720682)
Procedure, shortened: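 Measurement is a direct plate read of green fluorescence (485 nm in, 535 nm out) after compound addition to serum-supplemented DMEM lacking cells, with fluorescein used to express intensities.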

[4] = qHTS assay to test for compound auto fluorescence at 590 nm (red) in HEK293 cell free culture (AID 720683)
Procedure, shortened: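 Cell-free wells of DMEM with 10% FBS received compound, and intrinsic fluorescence was read at excitation/emission 540/590 nm. Values expressed as equivalence to Rose Bengal sodium.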

[5] = qHTS assay to test for compound auto fluorescence at 590 nm (red) in HepG2 cell free culture (AID 720684)
Procedure, shortened: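 Auto fluorescence equivalency versus Rose Bengal sodium, red channel Ex/Em 540/590 nm; compounds in cell-free MEM/10% FBS; DMSO vehicle control.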

[6] = qHTS assay to test for compound auto fluorescence at 460 nm (blue) in HepG2 cell free culture (AID 720685)
Procedure, shortened: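 Cell-free plates of MEM plus 10% FBS received 23 nL compound or DMSO vehicle; blue-channel (405/460 nm) intensity scored against triamterene as reference fluorophore.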

[7] = qHTS assay to test for compound auto fluorescence at 535 nm (green) in HepG2 cell free culture (AID 720686)
[8] = qHTS assay to test for compound auto fluorescence at 460 nm (blue) in HepG2 cells (AID 720687)
Procedure, shortened: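 HepG2 cells in MEM with 10% FBS, attached overnight at 37 C, were exposed to compound or DMSO for 1 hr at 37 C, 5% CO2. Blue fluorescence was read at 405/460 nm, with triamterene as reference fluorophore.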

[9] = target: Glucocorticoid receptor (Homo sapiens) (UniProt P04150); assay: qHTS assay to identify small molecule agonists of the glucocorticoid receptor (GR) signaling pathway (AID 720691; active = well fitted activation curve with a large enough effect in the signal ratio in the repeat runs, not every such curve was filed as active; the % refers to the signal ratio)
Procedure, shortened: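 Agonist-mode qHTS in HeLa cells stably expressing a glucocorticoid-response-element beta-lactamase reporter. Fluorescence intensity read with FRET substrate (2 h, room temperature) after 18 h compound treatment at 37 C.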

[10] = qHTS assay to identify small molecule antagonists of the glucocorticoid receptor (GR) signaling pathway - cell viability counter screen (AID 720693); also: nearly all actives have a fitted effect of over 55% in size
[11] = qHTS assay for identifying genotoxic compounds that show differential cytotoxicity against isogenic chicken DT40 cell lines with known DNA damage response pathways - wild type cell line (AID 743012); also: nearly all actives have a fitted effect of over 60% in size; also: potency is read from the fitted curve at half-maximal effect
Procedure, shortened: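 Viability by ATP luminescence (CellTiter-Glo, 30 min RT) after 40 h compound treatment at 37 C/5% CO2, using 300 parental DNA repair-proficient DT40 cells per well.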

[12] = qHTS assay for identifying genotoxic compounds that show differential cytotoxicity against isogenic chicken DT40 cell lines with known DNA damage response pathways - Rad54/Ku70 mutant cell line (AID 743015); also: nearly all actives have a fitted effect of over 60% in size; also: potency is read from the fitted curve at half-maximal effect
[13] = qHTS assay to identify small molecule antagonists of the androgen receptor (AR) signaling pathway - cell viability counter screen (AID 743033; also: nearly all actives have a fitted effect of over 45% in size)
[14] = qHTS assay to identify small molecule antagonists of the androgen receptor (AR) signaling pathway using the MDA cell line - cell viability counter screen (AID 743041; also: nearly all actives have a fitted effect of over 45% in size; also: potency is read from the fitted curve at half-maximal effect)
Procedure, shortened: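 Compound exposure lasted 16 h at 37C in MDA-kb2 AR-luc cells stimulated with R1881. Protease-based CellTiter-Fluor reagent was applied for the final 30 min and fluorescence measured.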

[15] = target: Glucocorticoid receptor (Homo sapiens) (UniProt P04150); assay: qHTS assay to identify small molecule antagonists of the glucocorticoid receptor (GR) signaling pathway (AID 720692; active = well fitted inhibition curve with a large enough effect in the signal ratio in the repeat runs, not every such curve was filed as active; the % refers to the signal ratio)
Procedure, shortened: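 Inhibition of dexamethasone-driven (5 nM final) beta-lactamase expression was measured in GRE-reporter HeLa cells over 18 h at 37C. Fluorescence was read after 2 h with the B/G FRET substrate at room temperature.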

[16] = qHTS assay for identifying genotoxic compounds that show differential cytotoxicity against isogenic chicken DT40 cell lines with known DNA damage response pathways - Rev3 mutant cell line (AID 743014); also: nearly all actives have a fitted effect of over 55% in size; also: potency is read from the fitted curve at half-maximal effect
[17] = target: Androgen receptor (Homo sapiens) (UniProt P10275); assay: qHTS assay to identify small molecule antagonists of the androgen receptor (AR) signaling pathway (AID 743035; active = well fitted inhibition curve with a large enough effect in the signal ratio in the repeat runs, not every such curve was filed as active; the % refers to the signal ratio)
Procedure, shortened: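 Antagonist mode: AR-bla HEK293 cells co-treated with test compounds and agonist R1881 for 16 h at 37C, 5% CO2. Beta-lactamase activity read as FRET fluorescence after 2 h room-temperature substrate loading.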

[18] = target: Androgen receptor (Homo sapiens) (UniProt P10275); assay: qHTS assay to identify small molecule agonists of the androgen receptor (AR) signaling pathway using the MDA cell line (AID 743040; also: nearly all actives have a fitted effect of over 20% in size)
Procedure, shortened: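 Testing was done with the MDA-kb2 AR-luc line, a human breast carcinoma stably transfected with MMTV-luciferase containing AR and GR response elements. Cells were exposed 16 h at 37C before ONE-Glo luminescence detection.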

[19] = target: Androgen receptor (Homo sapiens) (UniProt P10275); assay: qHTS assay to identify small molecule antagonists of the androgen receptor (AR) signaling pathway using the MDA cell line (AID 743042; also: nearly all actives have a fitted effect of over 55% in size)
Procedure, shortened: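 MDA-kb2 breast carcinoma cells carrying MMTV-luciferase (AR/GR responsive) were co-treated with compounds and the agonist R1881 for 16 h at 37C. Inhibition read as ONE-Glo luminescence; CellTiter-Fluor fluorescence measured in parallel for cytotoxicity.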

Androgen receptor (Homo sapiens), sequence (P10275 whole entry, looked up): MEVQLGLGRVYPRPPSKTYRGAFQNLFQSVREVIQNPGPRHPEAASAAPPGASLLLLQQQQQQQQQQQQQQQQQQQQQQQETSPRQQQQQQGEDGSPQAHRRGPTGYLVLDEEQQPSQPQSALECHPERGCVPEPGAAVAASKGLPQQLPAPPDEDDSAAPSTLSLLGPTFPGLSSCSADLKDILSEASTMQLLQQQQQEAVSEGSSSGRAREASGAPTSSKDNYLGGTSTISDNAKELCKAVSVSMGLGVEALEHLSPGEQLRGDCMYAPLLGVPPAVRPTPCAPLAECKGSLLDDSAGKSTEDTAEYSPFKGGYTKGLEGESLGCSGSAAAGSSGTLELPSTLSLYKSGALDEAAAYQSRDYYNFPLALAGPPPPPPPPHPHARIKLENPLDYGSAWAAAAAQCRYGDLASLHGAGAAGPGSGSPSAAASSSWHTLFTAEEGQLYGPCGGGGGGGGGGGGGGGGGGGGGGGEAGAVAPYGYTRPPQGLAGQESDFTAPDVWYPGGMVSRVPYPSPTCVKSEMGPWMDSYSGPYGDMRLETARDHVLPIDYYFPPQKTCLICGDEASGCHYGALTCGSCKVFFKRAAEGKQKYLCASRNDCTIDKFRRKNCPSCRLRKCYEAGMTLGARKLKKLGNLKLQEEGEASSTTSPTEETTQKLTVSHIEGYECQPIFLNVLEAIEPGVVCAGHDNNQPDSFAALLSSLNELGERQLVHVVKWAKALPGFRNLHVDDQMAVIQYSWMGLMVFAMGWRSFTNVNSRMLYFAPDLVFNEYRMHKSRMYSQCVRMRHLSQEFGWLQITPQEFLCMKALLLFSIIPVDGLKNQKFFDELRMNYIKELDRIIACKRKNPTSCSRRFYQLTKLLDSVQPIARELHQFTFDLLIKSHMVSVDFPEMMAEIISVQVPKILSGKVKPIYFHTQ
Glucocorticoid receptor (Homo sapiens), sequence (P04150 whole entry, looked up): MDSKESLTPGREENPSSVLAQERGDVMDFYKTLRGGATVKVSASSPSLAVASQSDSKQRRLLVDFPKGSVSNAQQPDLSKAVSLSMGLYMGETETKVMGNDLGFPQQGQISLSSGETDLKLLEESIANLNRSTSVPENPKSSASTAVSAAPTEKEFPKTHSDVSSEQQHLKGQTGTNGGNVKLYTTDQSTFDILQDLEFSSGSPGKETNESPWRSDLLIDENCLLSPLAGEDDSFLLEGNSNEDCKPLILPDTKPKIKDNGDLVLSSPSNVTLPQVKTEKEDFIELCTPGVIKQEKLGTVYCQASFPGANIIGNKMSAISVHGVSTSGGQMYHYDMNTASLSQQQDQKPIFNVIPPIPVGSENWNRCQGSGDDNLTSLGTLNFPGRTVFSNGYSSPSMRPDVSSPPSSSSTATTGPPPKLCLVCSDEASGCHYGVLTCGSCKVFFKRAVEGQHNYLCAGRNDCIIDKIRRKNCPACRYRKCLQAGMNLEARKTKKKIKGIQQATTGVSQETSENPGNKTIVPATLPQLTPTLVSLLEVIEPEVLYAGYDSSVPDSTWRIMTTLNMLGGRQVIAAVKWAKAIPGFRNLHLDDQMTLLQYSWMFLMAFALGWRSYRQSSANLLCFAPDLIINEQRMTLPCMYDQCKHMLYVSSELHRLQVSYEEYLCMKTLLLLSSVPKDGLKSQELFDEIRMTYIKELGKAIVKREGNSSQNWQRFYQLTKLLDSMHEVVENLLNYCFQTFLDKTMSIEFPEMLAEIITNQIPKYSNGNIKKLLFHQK

| SMILES | outcome [1] | Potency [2] | outcome [3] | outcome [4] | outcome [5] | Potency [6] | outcome [7] | Potency [8] | Potency [9] | Potency [10] | Potency [11] | Potency [12] | Potency [13] | Potency [14] | Potency [15] | Potency [16] | Potency [17] | Potency [18] | Potency [19] |
| --- | --- | --- | --- | --- | --- | --- | --- | --- | --- | --- | --- | --- | --- | --- | --- | --- | --- | --- | --- |
| CCOC(=O)C1=NN(c2ccccc2)C(=O)C1 | inactive | inactive | inactive | inactive | inactive | inactive | inactive | inactive | inactive | inactive | inactive | inactive | inactive | inactive |  |  |  |  |  |
| CCN(CCO)CCCC(C)Nc1ccnc2cc(Cl)ccc12 (stereo not given) | inactive | inactive | inactive | inactive | inactive | inactive | inactive | inactive | inactive | inactive | 29.8 µM (active) |  | inactive | inactive | inactive | 23.7 µM (active) |  |  |  |
| O=C(O)C1CCC(C(=O)O)CC1 (stereo not given) | inactive | inactive | inactive | inactive | inactive | inactive | inactive | inactive | inactive | inactive |  | 68.4 µM (active) |  |  | inactive | 60.9 µM (active) |  |  |  |
| COc1ccc2[nH]c(S(=O)Cc3ncc(C)c(OC)c3C)nc2n1 (stereo not given) | inactive | inactive | inactive | inactive | inactive | inactive | inactive | inactive | inactive |  | 29.8 µM (active) | 29.8 µM (active) | inactive | inactive | inactive |  |  |  |  |
| O=C=NC1CCC(CC2CCC(N=C=O)CC2)CC1 (stereo not given) | inactive | inactive | inactive | inactive | inactive | inactive | inactive | inactive | inactive | inactive |  |  | inactive | 6.86 µM (active) | inactive | 54.5 µM (active) |  |  |  |
| N#CCc1cccc(C(F)(F)F)c1 | inactive | inactive | inactive | inactive | inactive | inactive | inactive | inactive | inactive | inactive | inactive | inactive | inactive | inactive | inactive | inactive |  |  |  |
| CCCCCCCCCO | inactive | inactive | inactive | inactive | inactive | inactive | inactive | inactive | inactive | inactive |  |  |  |  |  |  |  |  |  |
| O=C(NN1CCCC1)NS(=O)(=O)c1ccc(Cl)cc1 | inactive | inactive | inactive | inactive | inactive | inactive | inactive | inactive | inactive |  | inactive | inactive | inactive | inactive | inactive | inactive |  |  |  |
| O=C(O)Cc1sc(-c2ccccc2)nc1-c1ccc(Cl)cc1 | inactive | inactive | inactive | inactive | inactive | inactive | inactive | inactive | inactive | inactive | inactive | inactive | inactive | inactive | inactive | inactive | inactive | inactive | inactive |

From PubChem BioAssay (Tox21)
